USP2a inh = blocks human ubiquitin-specific protease USP2a; AID 463254; 330,000 compounds, 0.01% hits; USP2 core, Ub-CHOP2 coupled fluorogenic reporter, 485/531; O75604; Potency, µM (top dose mostly 38.3 µM), for inactives: top-dose activity change, negative = inhibition, most hits filed as inhibitors;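 note: potency is the fitted concentration of half-maximal effect; plate controls were DMSO wells for no effect and full inhibition by NEM control for full effect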
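Deubiquitinase activity read as fluorescence (485/531 nm) after Ub-CHOP2 cleavage activates the enterokinase reporter on its substrate; USP2 core 10nM, Ub-CHOP2 and substrate 25nM each, 30min compound preincubation then 60min RT; data normalized to NEM, curves fitted.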
IL1B secr inh = inhibitors of inflammasome signaling (IL-1 beta secretion) | THP-1 LPS/ATP IL-1B secretion, AlphaLISA, 16 h; stronger effect = lower value | activity change, % at 57.5 µM | 360,000 compounds, 4.7% hits; in the data active = activity change below about -50%; inconclusive = mostly about -30% to -49%; note: % is set by controls: 0 for no effect and ±100 for the full control effect
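THP-1 cells pretreated 1 hr with compounds (up to 57.5 uM final), then stimulated with LPS (250 ng/mL final) plus ATP (1.25 mM final); secreted IL-1B measured by AlphaLISA after 16 hr, decreased signal indicating inhibition.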
USP1-UAF1 inh = blocks the human USP1/UAF1 deubiquitinase complex; recombinant USP1/UAF1, Ub-Rhodamine cleavage fluorescence; Potency, µM (doses to about 57.1 µM), for inactives: at the highest dose activity change, negative = inhibition, most hits filed as inhibitors; 390,000 compounds, 0.23% hits; AID 743255; note: potency is the fitted concentration of half-maximal effect; % is set by controls: 0 for no effect and ±100 for the full control effect; nearly all actives have a fitted effect of over 60% in size
Target sequence (O94782 whole entry, looked up): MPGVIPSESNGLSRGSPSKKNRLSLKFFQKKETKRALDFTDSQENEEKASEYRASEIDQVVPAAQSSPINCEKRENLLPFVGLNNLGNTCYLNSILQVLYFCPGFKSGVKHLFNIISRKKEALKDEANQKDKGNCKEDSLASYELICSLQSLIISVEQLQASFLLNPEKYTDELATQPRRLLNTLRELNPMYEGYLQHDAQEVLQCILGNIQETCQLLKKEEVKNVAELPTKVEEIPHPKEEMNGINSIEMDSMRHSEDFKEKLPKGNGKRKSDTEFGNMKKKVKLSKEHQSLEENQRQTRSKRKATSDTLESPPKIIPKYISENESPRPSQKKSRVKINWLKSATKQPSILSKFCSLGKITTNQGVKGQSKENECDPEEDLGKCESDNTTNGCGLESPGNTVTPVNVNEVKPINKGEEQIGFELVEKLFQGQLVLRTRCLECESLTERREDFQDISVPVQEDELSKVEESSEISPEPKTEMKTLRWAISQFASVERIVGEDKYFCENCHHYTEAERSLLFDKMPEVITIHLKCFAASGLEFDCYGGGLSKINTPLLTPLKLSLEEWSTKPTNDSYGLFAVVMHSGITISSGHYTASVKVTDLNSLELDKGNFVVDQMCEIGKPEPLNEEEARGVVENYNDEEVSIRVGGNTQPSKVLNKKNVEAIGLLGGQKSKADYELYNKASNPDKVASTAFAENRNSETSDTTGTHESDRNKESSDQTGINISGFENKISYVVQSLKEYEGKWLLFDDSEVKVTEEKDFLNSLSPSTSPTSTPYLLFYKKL
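USP1/UAF1 complex (1 nM) preincubated 15 min at room temperature with compound, then Ub-Rho substrate (150 nM final) added. Kinetic fluorescence at 480/540 nm over 6 reads at 60 s intervals; 50 mM HEPES pH 7.8, 0.5 mM EDTA, 0.1 mg/ml BSA, 1 mM TCEP, 0.01% Tween-20.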
ATXN viability = cell viability loss in ATXN counter-screen | S2 cells (HEK-293 line with an ATXN2-luciferase reporter) viability, CellTiter-Fluor protease fluorescence, 24 h | Potency, µM (titrated, usually from 56.7 µM), usual class: cytotoxic | 400,000 compounds, 0.49% hits | AID 651635; note: potency is the fitted concentration of half-maximal effect; nearly all actives have a fitted effect of over 40% in size
ATXN2 expr inh = reduces ATXN2 reporter expression in HEK-293 cells; 360,000 compounds, 0.72% hits; HEK-293 ATXN2-luciferase reporter, luminescence, 24 h; Potency, µM (titrated, usually from 57 µM), for inactives: at the highest dose activity change, negative = inhibition, hits mostly inhibitors; note: potency is the fitted concentration of half-maximal effect; % is set by controls: 0 for no effect and ±100 for the full control effect; nearly all actives have a fitted effect of over 55% in size
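qHTS (up to 57 uM final) was run with 24 h compound exposure of reporter cells at 37 °C. Each well was multiplexed: SteadyGlo luminescence measured ATXN2-luciferase expression after a fluorogenic Gly-Phe-AFC viability readout (25 uM final).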
* = called active by the depositor; i = inactive; ? = inconclusive; . = no result shown; [ ] = dose if it differs, or a comment. Hits are enriched below; roughly 4.8% of the tested compounds scored in any of these assays. Unless noted, calls come from the whole dose curve; as a rule, active = well fitted curve in the direction sought with a large enough effect; inconclusive = small, poorly fitted or top-dose-only effect, or another doubt; inactive = no such curve, though single readings can be large; an effect the other way counts as inactive or inconclusive.

SMILES	USP2a inh	IL1B secr inh	USP1-UAF1 inh	ATXN viability	ATXN2 expr inh
O=C(Nc1ccc(NC(=O)c2ccco2)nc1)c1ccco1	-1%	-7	8%	i	.
C/C(=N\NC(=O)c1nnn(-c2nonc2N)c1-c1ccccc1)c1cccnc1	3%	24	-24%	i	12%
CCCCOc1ccc(/C=C(\C(=O)O)c2ccc(S(=O)(=O)N3CCCC3)s2)cc1	-18%	22	-24%	i	3%
Cc1ccc(S(=O)(=O)N(c2cccc(C(F)(F)F)c2)C2C=CS(=O)(=O)C2)cc1 (stereo not given)	2%	-91*	-15%	i	-9%
CC(Oc1cccnc1[N+](=O)[O-])C(=O)Nc1cccc(Cl)c1 (stereo not given)	0%	0	-23%	i	.
CCCCn1cnc2c(oc3nc4c(cc32)CCCC4)c1=O	-1%	-60*	10%	i	.
Cc1ccc(OCC(=O)N2CCCC(CO)(CCOc3ccccc3)C2)cc1 (stereo not given)	1%	-24	-6%	?	-14%
O=C1CCC/C1=c1\s/c(=C/c2cccnc2)c(=O)n1-c1ccccc1	.	-73*	-21%	?	2%
CCN(CC)CCn1c(=N)n(CC(=O)c2ccc(C)cc2)c2ccccc21	3%	-59*	-15%	i	-13%
COc1ccc(OCCN2CCC(C(=O)NC(c3ccsc3)c3ccccc3C)CC2)cc1 (stereo not given)	.	-67*	.	?	0%
Cc1ccn(CCNC(=O)C2CCC(=O)N(Cc3ccc(Cl)cc3)C2)n1 (stereo not given)	0%	0	1%	i	-12%
CC(C)Cn1c(SCC(=O)N2CCN(S(=O)(=O)c3ccccc3)CC2)nc2ccccc21	-14%	-52*	-4%	i	?
Cc1ccc(CCNC(=O)CSCc2nc(-c3ccc(C)cc3)oc2C)cc1	.	.	8%	.	.
NC(Cc1ccc(C(F)(F)F)cc1)c1csc(Nc2ccc(C(=O)NCc3ccco3)cn2)n1 (stereo not given)	.	-13	.	22µM*	13µM*
COc1cc(/C=C/C(=O)O)ccc1OS(=O)(=O)c1ccc(C)cc1	-6%	-1	-2%	i	4%
CC(C)Cn1c(SCC(=O)N2CCCc3ccccc32)nc2ccccc2c1=O	-3%	-66*	-8%	i	-25%
COCCN1C=C2C(=O)C(C)(OC(=O)CCC(=O)OC)C(=O)C(Br)=C2C=C1c1ccc(OC)cc1 (stereo not given)	.	10	25µM*	i	2%
Cc1oc(-c2ccccc2NC(=O)c2ccsc2)nc1CN(C)CC1CC=CCC1 (stereo not given)	.	.	.	i	.
CN(C)CC/C=C1\c2cc(F)ccc2CSc2ccccc21	-3%	-57*	-15%	?	-10%
O=C(NC(c1ccc(Cl)cc1)c1ccsc1)C1CCN(Cc2ccc(Oc3ccccc3)cc2)CC1 (stereo not given)	.	-63*	.	?	-27%
c1ccc(CCNc2nc(-c3ccccn3)nc3ccccc23)cc1	1%	-101*	-13%	?	?
CC(Oc1ccc2c(c1)oc(=O)c1ccccc12)C(=O)NC(Cc1c[nH]c2ccc(O)cc12)C(=O)O (stereo not given)	2%	-3	-6%	i	9%
CC(C)Oc1ccc(C(=O)NCC2Cc3cc(Cl)cc(-c4ncccn4)c3O2)cc1 (stereo not given)	.	.	.	i	.
COc1cccc(N(C(=O)CCl)C(C(=O)NCCc2ccccc2)c2cccs2)c1 (stereo not given)	0%	?	-23%	32µM*	?
COc1ccc(-n2nc3c(N4CCC(C(=O)NCC(C)c5ccccc5)CC4)nnc(C)c3c2C)cc1 (stereo not given)	3%	-96*	-25%	?	?
SMILES	USP2a inh	IL1B secr inh	USP1-UAF1 inh	ATXN viability	ATXN2 expr inh
Cc1cc(-n2c(C)cc(C(=O)CCl)c2C)no1	0%	-102*	-25%	?	15%[11.3 µM]
COc1ccc(/C=C/C(=O)c2ccc(NC(=O)c3cccs3)cc2)cc1OC	-1%	-66*	-19%	i	18%
Cn1c(-c2ccccc2)c(C(=O)CCl)c2ccccc21	-11%	-118*	-24%	7.5µM*	?
CC(C)NC(=O)c1onc(CSc2ccc(F)cc2)c1C(=O)NC(C)C	-2%	0	-25%	i	5%
COC(=O)c1ccc(N2CCOCC2)c(NC(=O)Nc2cccc(OC)c2)c1	1%	25	-23%	?	32µM*
CCOC(=O)c1c(C)n(CC(O)CN(C)C)c2cc(Br)c(OC)cc12 (stereo not given)	1%	-79*	-9%	i	?
c1ccc(C[n+]2cccc3c4ccccc4ccc32)cc1	1%	-60*	2%	i	?
Cc1ccc(C(=O)N(CC(=O)NC2CCCC2)c2ccccc2F)s1	.	-6	-1%	i	.
O=[N+]([O-])c1ccc(-c2nc(-c3cccs3)c(-c3cccs3)[nH]2)cc1	-6%	-81*	-25%	?	?
CCC1OC(=O)C[C@@H](O)[C@H](C)[C@@H](O[C@@H]2O[C@H](C)C[C@H](N(C)C)[C@H]2O)[C@@H](CC=O)C[C@@H](C)C(=O)/C=C/[C@]2(C)OC2C1C (stereo not given in full)	.	.	.	16µM*	.
FC(F)(F)COc1nc(OCC(F)(F)F)nc(N2CCN(c3ccccc3)CC2)n1	-1%	-54*	?	i	-12%
O=C(O)c1cc2c(ccc3ccccc32)oc1=O	2%	.	.	.	.
